# In ChEMBL document CHEMBL1961873, “Compounds: GSK PKIS; Assays: Nanosyn kinase panel” (2012):
# Tests used:
# [1] = molecular target: Sphingosine kinase 1 (Homo sapiens) (UniProt Q9NYA1); conditions: at 1 µM;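 also: mean SPHK1 inhibition value reported from the GSK PKIS kinase panel screen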
# [2] = molecular target: T1, Sphingosine kinase 2 (Homo sapiens) (UniProt Q9NRA0); conditions: at 0.1 µM
# T1 sequence (whole entry): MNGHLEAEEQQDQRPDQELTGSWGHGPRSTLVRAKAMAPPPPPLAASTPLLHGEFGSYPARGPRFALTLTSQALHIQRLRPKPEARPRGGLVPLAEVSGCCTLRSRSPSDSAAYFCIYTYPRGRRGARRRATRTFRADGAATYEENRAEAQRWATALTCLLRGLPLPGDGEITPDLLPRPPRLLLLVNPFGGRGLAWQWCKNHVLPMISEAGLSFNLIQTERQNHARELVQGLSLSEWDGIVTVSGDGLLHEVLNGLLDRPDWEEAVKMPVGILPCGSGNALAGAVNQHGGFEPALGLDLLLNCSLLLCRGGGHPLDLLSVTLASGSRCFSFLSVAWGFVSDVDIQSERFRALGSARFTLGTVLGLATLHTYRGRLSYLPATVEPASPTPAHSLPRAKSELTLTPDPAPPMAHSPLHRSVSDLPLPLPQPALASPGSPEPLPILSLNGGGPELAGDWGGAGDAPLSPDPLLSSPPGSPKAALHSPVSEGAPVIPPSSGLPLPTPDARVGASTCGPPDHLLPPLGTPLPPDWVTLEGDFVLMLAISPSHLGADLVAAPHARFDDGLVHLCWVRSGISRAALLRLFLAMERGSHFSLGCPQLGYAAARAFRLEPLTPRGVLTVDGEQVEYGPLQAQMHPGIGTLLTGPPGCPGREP
# [3] = molecular target: T1, Sphingosine kinase 2 (Homo sapiens); conditions: at 1 µM
# [4] = molecular target: Casein kinase II subunit alpha (Homo sapiens) (UniProt P68400); conditions: at 0.1 µM
# [5] = molecular target: Casein kinase II subunit alpha (Homo sapiens) (UniProt P68400); conditions: at 1 µM
# [6] = molecular target: T2, Inhibitor of nuclear factor kappa-B kinase subunit alpha (Homo sapiens) (UniProt O15111); conditions: at 0.1 µM
# T2 sequence (whole entry): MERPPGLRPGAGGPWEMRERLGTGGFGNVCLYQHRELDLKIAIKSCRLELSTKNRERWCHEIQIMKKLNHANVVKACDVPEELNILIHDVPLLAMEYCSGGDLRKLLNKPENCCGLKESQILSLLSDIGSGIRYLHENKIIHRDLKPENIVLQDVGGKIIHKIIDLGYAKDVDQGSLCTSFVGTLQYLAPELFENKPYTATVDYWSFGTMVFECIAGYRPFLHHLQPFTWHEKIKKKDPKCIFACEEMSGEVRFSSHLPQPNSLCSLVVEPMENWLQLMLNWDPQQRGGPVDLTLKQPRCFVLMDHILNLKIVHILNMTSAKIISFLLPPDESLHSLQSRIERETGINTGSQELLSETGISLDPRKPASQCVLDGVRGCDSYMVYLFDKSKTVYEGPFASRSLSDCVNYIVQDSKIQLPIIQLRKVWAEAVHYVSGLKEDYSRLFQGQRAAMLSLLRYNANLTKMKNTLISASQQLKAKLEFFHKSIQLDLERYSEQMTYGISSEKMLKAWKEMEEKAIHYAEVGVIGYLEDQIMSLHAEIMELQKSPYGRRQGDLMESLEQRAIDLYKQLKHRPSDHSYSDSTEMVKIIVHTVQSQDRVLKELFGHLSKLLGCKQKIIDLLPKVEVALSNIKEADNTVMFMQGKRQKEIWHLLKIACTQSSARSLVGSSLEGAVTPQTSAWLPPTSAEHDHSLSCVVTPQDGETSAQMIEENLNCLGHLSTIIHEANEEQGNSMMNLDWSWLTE
# [7] = molecular target: T2, Inhibitor of nuclear factor kappa-B kinase subunit alpha (Homo sapiens); conditions: at 1 µM
# [8] = molecular target: T3, Inhibitor of nuclear factor kappa-B kinase subunit beta (Homo sapiens) (UniProt O14920); conditions: at 0.1 µM
# T3 sequence (whole entry): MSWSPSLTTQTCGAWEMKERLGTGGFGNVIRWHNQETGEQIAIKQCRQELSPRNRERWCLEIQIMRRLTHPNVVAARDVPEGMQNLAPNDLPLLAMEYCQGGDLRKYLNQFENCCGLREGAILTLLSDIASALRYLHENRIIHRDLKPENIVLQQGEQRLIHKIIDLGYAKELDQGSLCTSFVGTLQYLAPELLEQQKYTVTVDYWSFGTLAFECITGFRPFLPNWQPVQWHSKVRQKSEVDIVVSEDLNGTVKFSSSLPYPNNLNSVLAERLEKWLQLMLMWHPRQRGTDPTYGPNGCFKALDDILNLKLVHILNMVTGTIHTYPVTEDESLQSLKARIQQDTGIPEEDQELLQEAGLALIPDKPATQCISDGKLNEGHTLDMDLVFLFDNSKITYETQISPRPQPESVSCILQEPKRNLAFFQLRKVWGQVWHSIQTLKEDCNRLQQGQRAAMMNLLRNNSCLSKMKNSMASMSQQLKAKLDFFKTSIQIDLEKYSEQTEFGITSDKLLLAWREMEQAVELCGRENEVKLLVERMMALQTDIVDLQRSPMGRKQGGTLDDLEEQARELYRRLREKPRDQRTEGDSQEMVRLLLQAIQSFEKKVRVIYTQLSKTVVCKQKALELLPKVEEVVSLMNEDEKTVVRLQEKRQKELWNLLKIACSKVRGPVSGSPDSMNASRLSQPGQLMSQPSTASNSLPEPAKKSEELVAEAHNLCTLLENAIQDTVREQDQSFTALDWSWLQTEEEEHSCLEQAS
# [9] = molecular target: T3, Inhibitor of nuclear factor kappa-B kinase subunit beta (Homo sapiens); conditions: at 1 µM
# [10] = molecular target: T4, Inhibitor of nuclear factor kappa-B kinase subunit epsilon (Homo sapiens) (UniProt Q14164); conditions: at 0.1 µM
# T4 sequence (whole entry): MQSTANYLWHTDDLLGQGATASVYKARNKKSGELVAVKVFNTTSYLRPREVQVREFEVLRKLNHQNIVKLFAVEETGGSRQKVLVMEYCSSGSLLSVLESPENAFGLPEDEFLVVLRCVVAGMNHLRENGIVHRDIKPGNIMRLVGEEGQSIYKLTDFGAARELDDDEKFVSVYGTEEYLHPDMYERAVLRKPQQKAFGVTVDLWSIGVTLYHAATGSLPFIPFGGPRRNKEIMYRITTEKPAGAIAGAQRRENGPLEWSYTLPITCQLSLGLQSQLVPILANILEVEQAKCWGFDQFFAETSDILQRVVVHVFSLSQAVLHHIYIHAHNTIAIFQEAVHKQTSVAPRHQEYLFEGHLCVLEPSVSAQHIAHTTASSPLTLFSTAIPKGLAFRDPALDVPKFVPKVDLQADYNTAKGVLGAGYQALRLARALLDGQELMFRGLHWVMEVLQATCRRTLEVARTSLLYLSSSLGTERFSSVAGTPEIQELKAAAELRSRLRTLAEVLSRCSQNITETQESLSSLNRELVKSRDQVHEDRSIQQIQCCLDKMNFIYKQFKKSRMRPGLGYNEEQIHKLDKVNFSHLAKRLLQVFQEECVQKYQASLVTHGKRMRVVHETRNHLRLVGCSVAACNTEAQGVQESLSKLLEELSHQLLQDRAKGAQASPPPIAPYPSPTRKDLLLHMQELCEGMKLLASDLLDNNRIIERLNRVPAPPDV
# [11] = molecular target: T4, Inhibitor of nuclear factor kappa-B kinase subunit epsilon (Homo sapiens); conditions: at 1 µM
# [12] = molecular target: T5, Serine/threonine-protein kinase Nek1 (Homo sapiens) (UniProt Q96PY6); conditions: at 0.1 µM
# T5 sequence (whole entry): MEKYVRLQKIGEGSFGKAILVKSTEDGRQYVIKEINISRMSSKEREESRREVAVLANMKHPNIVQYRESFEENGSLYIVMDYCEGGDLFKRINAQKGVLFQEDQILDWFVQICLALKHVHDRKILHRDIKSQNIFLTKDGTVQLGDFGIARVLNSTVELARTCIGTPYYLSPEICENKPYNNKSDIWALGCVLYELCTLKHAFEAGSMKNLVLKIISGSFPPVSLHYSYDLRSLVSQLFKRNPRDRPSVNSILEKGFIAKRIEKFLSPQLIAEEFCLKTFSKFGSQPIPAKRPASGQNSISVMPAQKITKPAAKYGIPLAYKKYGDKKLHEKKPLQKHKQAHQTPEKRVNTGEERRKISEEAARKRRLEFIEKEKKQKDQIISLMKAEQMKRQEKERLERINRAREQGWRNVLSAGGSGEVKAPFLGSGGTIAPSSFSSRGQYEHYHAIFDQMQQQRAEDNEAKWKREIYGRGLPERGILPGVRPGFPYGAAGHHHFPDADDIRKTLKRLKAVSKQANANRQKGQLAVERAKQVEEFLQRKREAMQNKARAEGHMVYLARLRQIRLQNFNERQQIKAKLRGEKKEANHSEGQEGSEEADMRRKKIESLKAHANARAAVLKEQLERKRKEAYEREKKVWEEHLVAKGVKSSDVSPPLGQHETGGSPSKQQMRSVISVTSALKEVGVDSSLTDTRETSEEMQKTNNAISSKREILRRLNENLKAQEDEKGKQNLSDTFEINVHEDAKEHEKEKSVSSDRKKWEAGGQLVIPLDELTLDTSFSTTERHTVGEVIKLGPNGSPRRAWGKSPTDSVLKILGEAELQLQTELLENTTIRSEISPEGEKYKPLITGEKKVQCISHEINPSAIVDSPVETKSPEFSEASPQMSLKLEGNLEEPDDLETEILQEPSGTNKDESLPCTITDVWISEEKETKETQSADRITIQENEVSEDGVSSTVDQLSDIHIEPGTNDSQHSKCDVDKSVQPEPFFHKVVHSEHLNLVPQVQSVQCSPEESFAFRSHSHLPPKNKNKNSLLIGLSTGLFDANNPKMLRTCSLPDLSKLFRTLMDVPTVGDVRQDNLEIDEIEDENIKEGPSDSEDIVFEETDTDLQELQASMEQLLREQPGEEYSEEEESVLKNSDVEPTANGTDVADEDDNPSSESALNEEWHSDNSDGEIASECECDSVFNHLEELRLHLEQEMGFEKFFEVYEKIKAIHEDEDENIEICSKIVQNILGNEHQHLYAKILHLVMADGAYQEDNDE
# [13] = molecular target: T5, Serine/threonine-protein kinase Nek1 (Homo sapiens); conditions: at 1 µM
# [14] = molecular target: T6, Serine/threonine-protein kinase Nek2 (Homo sapiens) (UniProt P51955); conditions: at 0.1 µM
# T6 sequence (whole entry): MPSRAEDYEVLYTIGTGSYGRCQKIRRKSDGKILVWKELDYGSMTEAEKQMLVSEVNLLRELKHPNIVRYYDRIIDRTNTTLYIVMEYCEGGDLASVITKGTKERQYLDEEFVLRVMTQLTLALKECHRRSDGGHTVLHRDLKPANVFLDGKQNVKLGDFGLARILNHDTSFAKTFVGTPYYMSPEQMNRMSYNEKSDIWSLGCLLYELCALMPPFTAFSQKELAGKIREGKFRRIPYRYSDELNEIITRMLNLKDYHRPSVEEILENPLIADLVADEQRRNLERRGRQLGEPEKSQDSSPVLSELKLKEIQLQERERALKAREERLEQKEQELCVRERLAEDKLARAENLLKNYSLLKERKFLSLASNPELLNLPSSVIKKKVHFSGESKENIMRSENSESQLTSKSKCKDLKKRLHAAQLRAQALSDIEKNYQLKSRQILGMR
# [15] = molecular target: T6, Serine/threonine-protein kinase Nek2 (Homo sapiens); conditions: at 1 µM
# [16] = molecular target: Serine/threonine-protein kinase Nek6 (Homo sapiens) (UniProt Q9HC98); conditions: at 0.1 µM
# [17] = molecular target: Serine/threonine-protein kinase Nek6 (Homo sapiens) (UniProt Q9HC98); conditions: at 1 µM
# [18] = molecular target: Serine/threonine-protein kinase Nek7 (Homo sapiens) (UniProt Q8TDX7); conditions: at 0.1 µM
# [19] = molecular target: Serine/threonine-protein kinase Nek7 (Homo sapiens) (UniProt Q8TDX7); conditions: at 1 µM
# [20] = molecular target: T7, Serine/threonine-protein kinase Nek9 (Homo sapiens) (UniProt Q8TD19); conditions: at 0.1 µM;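 also: reported value is the mean percent inhibition of NEK9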
# T7 sequence (whole entry): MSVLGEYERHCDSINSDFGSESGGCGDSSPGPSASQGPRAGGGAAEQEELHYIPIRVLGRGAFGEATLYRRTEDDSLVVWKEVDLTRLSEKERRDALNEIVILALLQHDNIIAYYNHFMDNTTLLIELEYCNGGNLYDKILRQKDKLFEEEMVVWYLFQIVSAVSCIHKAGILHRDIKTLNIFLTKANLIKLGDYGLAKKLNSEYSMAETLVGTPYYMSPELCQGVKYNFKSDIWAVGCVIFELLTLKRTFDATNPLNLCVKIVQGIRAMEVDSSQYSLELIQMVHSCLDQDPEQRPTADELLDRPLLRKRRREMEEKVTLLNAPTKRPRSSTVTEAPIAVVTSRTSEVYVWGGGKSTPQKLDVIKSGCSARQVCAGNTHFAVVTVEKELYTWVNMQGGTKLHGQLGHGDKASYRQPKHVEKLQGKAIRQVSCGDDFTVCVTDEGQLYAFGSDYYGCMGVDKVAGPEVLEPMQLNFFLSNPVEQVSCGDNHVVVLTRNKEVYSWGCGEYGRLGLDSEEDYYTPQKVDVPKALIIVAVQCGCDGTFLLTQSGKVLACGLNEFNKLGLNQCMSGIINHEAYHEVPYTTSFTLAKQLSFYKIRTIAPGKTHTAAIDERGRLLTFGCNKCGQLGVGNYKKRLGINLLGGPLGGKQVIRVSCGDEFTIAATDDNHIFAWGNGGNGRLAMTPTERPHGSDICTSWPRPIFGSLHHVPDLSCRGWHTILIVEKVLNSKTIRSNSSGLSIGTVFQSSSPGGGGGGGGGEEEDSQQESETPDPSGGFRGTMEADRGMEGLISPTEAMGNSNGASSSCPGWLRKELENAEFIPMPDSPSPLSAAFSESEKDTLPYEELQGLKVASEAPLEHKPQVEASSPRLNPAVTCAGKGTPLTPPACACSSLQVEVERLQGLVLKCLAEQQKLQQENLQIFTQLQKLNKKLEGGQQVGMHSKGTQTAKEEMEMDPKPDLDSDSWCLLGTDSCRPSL
# Sequence of Serine/threonine-protein kinase Nek6 (Homo sapiens) (Q9HC98 whole entry): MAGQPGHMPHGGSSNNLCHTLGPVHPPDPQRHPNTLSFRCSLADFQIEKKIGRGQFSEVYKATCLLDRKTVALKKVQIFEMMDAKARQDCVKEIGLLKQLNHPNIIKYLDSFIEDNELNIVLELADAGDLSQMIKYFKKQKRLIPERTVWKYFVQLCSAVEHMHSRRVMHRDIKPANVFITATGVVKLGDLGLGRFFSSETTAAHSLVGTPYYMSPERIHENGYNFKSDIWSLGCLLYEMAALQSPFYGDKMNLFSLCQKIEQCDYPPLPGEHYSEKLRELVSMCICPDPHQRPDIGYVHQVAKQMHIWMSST
# Sequence of Serine/threonine-protein kinase Nek7 (Homo sapiens) (Q8TDX7 whole entry, looked up): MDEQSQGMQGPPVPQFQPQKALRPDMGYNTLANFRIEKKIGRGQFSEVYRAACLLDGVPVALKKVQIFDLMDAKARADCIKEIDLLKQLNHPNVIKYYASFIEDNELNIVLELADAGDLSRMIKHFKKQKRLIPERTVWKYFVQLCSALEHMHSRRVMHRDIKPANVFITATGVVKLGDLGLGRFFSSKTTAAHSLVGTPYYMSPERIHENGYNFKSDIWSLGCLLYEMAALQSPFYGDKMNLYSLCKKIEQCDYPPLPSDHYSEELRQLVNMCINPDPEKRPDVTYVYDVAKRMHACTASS
# Sequence of Casein kinase II subunit alpha (Homo sapiens) (P68400 whole entry, looked up): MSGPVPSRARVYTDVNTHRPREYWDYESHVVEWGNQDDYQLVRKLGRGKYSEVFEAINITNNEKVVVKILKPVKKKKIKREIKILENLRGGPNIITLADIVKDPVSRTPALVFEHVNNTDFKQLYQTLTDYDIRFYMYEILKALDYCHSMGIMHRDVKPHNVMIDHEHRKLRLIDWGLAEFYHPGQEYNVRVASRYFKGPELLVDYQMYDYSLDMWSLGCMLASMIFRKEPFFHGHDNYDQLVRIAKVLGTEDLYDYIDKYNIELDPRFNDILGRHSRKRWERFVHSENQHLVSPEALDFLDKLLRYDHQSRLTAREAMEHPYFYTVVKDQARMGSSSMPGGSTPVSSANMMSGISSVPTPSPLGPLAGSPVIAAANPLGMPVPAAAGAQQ
# Sequence of Sphingosine kinase 1 (Homo sapiens) (Q9NYA1 whole entry): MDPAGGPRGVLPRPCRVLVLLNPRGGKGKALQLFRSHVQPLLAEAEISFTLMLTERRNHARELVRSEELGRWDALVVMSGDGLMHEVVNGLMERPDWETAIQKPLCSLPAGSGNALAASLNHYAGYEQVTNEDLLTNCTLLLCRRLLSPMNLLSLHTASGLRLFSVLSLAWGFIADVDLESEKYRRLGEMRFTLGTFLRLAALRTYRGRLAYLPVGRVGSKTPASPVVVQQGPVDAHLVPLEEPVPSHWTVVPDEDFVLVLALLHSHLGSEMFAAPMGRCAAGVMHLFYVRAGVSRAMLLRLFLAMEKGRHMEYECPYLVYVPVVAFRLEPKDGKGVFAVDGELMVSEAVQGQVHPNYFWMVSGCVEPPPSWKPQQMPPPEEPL
smiles,measurement,setting,value
Nc1nc(-c2ccc3c(c2)C(=Cc2cc(Br)c(O)c(Br)c2)C(=O)N3)cs1,inhibition,[1],-0.49%
same,inhibition,[2],-0.01%
same,inhibition,[3],0.02%
same,inhibition,[4],2.7%
same,inhibition,[5],24.1%
same,inhibition,[6],9.67%
same,inhibition,[7],2.3%
same,inhibition,[8],0.26%
same,inhibition,[9],0.06%
same,inhibition,[10],-3%
same,inhibition,[11],-0.65%
same,inhibition,[12],-0.4%
same,inhibition,[13],2.14%
same,inhibition,[14],-0.41%
same,inhibition,[15],2.78%
same,inhibition,[16],-0.92%
same,inhibition,[17],3.09%
same,inhibition,[18],2.05%
same,inhibition,[19],-1.46%
same,inhibition,[20],2.02%
